# Assay outcomes as filed in PubChem.
# The full list was thinned out, with hits kept by preference.
# Methyltransferases: Primary Screen for Target Class Profiling of Small Molecule Inhibitors of Methyltransferases. purified enzyme, MTase-Glo SAH luminescence; active compounds read low. actives 3.9% (n = 25,000). calls only at 40 µM; call rule not given here
#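 Each enzyme was assayed with SAM and its substrate. SAH formation detected by MTase-Glo luminescence; single-point 40 uM screen[…].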
# Numbers without * were called inactive; i = inactive; + = active, no number; ! = a repeat was not active. On the % scale 0 is the no-effect control and ±100 the full control effect.
SMILES,Methyltransferases
CCOc1ccc(CN2C(=O)c3ccc(-c4ccco4)n3CC2(C)C(=O)NC2CCCC2)cc1 (stereo not drawn),i
Cc1cccc(CN2C(=O)c3ccc(-c4ccco4)n3CC2(C)C(=O)NCc2ccc(Cl)cc2)c1 (stereo not drawn),i
COc1cccc(CNC(=O)c2cc3n(n2)CC(C)(C(=O)NC2CCCCCC2)N(C)C3=O)c1OC (stereo not drawn),i
C=C(C)C(=O)OC1CC(CO)CCC/C(CO)=C/C2OC(=O)C(=C)C21 (stereo not drawn),i
CN(C)c1ccc(CN2C(=O)c3ccc(-c4ccco4)n3CC2(C)C(=O)NCc2ccc(Cl)cc2)cc1 (stereo not drawn),i
Cc1cc(N)c2ccccc2[n+]1CCCCCCCCCC[n+]1c(C)cc(N)c2ccccc21,+
COc1cc(/C=C(\C#N)C(=O)Nc2nnc(C(F)(F)F)s2)ccc1OCc1ccc(C(F)(F)F)cc1C(F)(F)F,i
CC1CCC(NC(=O)c2cc3n(n2)CC(C)(C(=O)NC2CCCCCC2)N(C)C3=O)CC1 (stereo not drawn),i
CC(C)c1cc2n(n1)CC(C)(C(=O)NC1CCCCC1)N(Cc1ccc(Cl)cc1)C2=O (stereo not drawn),i
CC1(O)CCC2C(C3C1CCC3(C)O)C2(C)C (stereo not drawn),i
CCOC(=O)c1cc2n(n1)CC(C)(C(=O)NCCC(C)C)N(c1cc(C)ccc1OC)C2=O (stereo not drawn),i
CN1C(=O)[C@H]2CN(Cc3cn[nH]c3-c3ccc(F)cc3)C[C@H]2C1=O,i
COc1ccc(-c2nnc3n(Cc4ccccc4Cl)c(=O)c4ccccc4n23)c(OC)c1,i
CCCOc1ccc(CN2C(=O)c3cc(C(C)C)nn3CC2(C)C(=O)NC2CCCCCC2)cc1 (stereo not drawn),i
CCN(CC)c1ccc2c(O)c(C=Nc3ccc(CC(=O)O)c(-c4c5c(nc6ccccc46)CCC(C(=O)NN)C5)c3)c(=O)oc2c1 (stereo not drawn),+
CCOC(=O)c1cc2n(n1)CC(C)(C(=O)NCCC(C)C)N(c1cccc(C)c1C)C2=O (stereo not drawn),i
COc1cc(/C=C/C(=O)OC[C@H]2O[C@@H](OC3OC=C(C(=O)O)C4C(O)CC(C)(O)C34)[C@H](O)[C@@H](O)[C@@H]2O)cc(OC)c1O (stereo partly drawn),+
CC1(C(=O)NC2CCCCCC2)Cn2c(cc3sccc32)C(=O)N1C1CCCC1 (stereo not drawn),i
CCOc1cc2oc(=O)cc(-c3ccccc3)c2cc1Cl,i
COC(=O)c1cc2n(n1)CC(C)(C(=O)NC1CCCCCC1)N(Cc1ccc(C)cc1)C2=O (stereo not drawn),i
COc1ccc(-c2cc3n(n2)CC(C)(C(=O)NCc2ccccc2)N(c2cccc(Cl)c2C)C3=O)cc1 (stereo not drawn),i
COc1ccc2cc3n(c2c1)CC(C)(C(=O)NC1CCCCC1)N(CCCN1CCOCC1)C3=O (stereo not drawn),i
COCCCNC(=O)CCc1nnc2n(Cc3ccccc3)c(=O)c3ccccc3n12,i
CC1CCC(NC(=O)C2(C)Cn3c(cc4occc43)C(=O)N2Cc2ccccc2Br)CC1 (stereo not drawn),i
COCCCNC(=O)c1cc2n(n1)CC(C)(C(=O)NCc1ccc(F)cc1)N(C)C2=O (stereo not drawn),i
SMILES,Methyltransferases
CCCSCCCN1C(=O)c2cc3sc(CC)cc3n2CC1(C)C(=O)NC1CCC(C)CC1 (stereo not drawn),i
COc1ccc2c(c1)c(NC(C)=O)c1n2CC(C)(C(=O)NC2CCCC2)N(Cc2cccs2)C1=O (stereo not drawn),i
COCCN1C(=O)c2cc3occc3n2CC1(C)C(=O)NC1CCCCCCC1 (stereo not drawn),i
CCCN1C(=O)c2c(C(=O)NCCc3ccc(C)cc3)ncn2CC1(C)C(=O)NCCC(C)C (stereo not drawn),i
CC(C)c1ccc(N2C(=O)c3cc4sccc4n3CC2(C)C(=O)NC2CCCCCC2)cc1 (stereo not drawn),i
CN(C(=O)Cn1nc2n(C)c(=O)c3ccc(C(=O)NC4CCCCC4)cc3n2c1=O)c1ccccc1,i
CCN1c2cc(C(=O)Nc3cccc(F)c3)ccc2C(=O)N2CCCC21 (stereo not drawn),i
N#Cc1c(O)c2c(-c3ccc(-c4ccccc4O)cc3)csc2[nH]c1=O,+!
CCOc1ccc(CCN2C(=O)c3cc(C(=O)OC)nn3CC2(C)C(=O)NC2CCCCCC2)cc1 (stereo not drawn),i
Cc1ccc(CNC(=O)CCn2ccc3cc(S(=O)(=O)N4CCC(C)CC4)ccc32)cc1,i
COC(=O)C1=COC(O[C@@H]2O[C@H](CO[C@@H]3O[C@H](COC(=O)/C=C\c4ccc(O)cc4)[C@@H](O)[C@H](O)[C@H]3O)[C@@H](O)[C@H](O)[C@H]2O)C2C(CO)=CCC12 (stereo partly drawn),i
CC[C@@]1(O)C(=O)OCc2c1cc1n(c2=O)Cc2cc3c(CN(C)C)c(O)ccc3nc2-1,+!
CC(C)CCNc1nc2c(-c3cccc(Br)c3)nnn2c2ccccc12,i
CC1CCC(NC(=O)C2(C)Cn3c(cc4sccc43)C(=O)N2Cc2ccccc2F)CC1 (stereo not drawn),i
CC(C)=C1CC2C(CCC2(C)O)C(C)(O)CC1=O (stereo not drawn),+
Cn1c(=O)c2[nH]cnc2n(C)c1=O,i
Nc1ncnc2c1c(-c1cnc3[nH]ccc3c1)nn2C1CCCC1,+
CN(C)CCCNC(=O)c1ccc(-c2cc(O)c3ncccc3c2)cc1,+
COc1ccc(-c2cc3n(n2)CC(C)(C(=O)NCc2ccccc2)N(c2ccc(C(C)C)cc2)C3=O)cc1 (stereo not drawn),i
